According to PubChem BioAssay AID793 (The Scripps Research Institute Molecular Screening Center, 2007):
“And” between values parts separate entries of the source, which are not always exact repeats. Equal values may be shown once. The campaign covered roughly 140,000 compounds. About 1,400 (1%) were called active. Rule as the data show it: active = inhibition above about 17%; inactive = the rest. This excerpt belongs to a sample that is enriched for actives. More than one record can exist for a structure, and the calls need not agree.

What follows are compounds tested against Neuropeptide Y receptor type 2 (Homo sapiens) (UniProt P49146) (assay: blockers of human neuropeptide Y Y2 receptor – cell-based, primary screen (AID 793;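 also: 0% = vehicle with agonist challenge and 100% = reference antagonist with challenge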)). Conditions: NPY-Y2 expressing cells, antagonist mode; at 2.7 µM; stronger effect = higher value.
Chain of Neuropeptide Y receptor type 2 (Homo sapiens) (P49146 whole entry, looked up): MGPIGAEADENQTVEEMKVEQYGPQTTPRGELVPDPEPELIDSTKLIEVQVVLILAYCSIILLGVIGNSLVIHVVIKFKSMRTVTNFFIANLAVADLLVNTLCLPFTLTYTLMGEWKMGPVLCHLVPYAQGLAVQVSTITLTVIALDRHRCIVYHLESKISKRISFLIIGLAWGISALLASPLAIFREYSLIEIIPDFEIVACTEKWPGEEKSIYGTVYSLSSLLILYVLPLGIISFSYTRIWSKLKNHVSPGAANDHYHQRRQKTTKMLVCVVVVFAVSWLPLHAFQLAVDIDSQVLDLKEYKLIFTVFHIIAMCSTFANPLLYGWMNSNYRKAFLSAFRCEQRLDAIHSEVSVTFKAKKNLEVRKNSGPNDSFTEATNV

Row | Structure (SMILES) | inhibition
1 | C/C(N)=C(/C#N)C(=O)COC(=O)c1cc(-c2ccc(C)cc2)nc2ccccc12 | -0.91% (inactive)
2 | Cc1[nH]c2ccccc2c1C(=O)COC(=O)c1c(-c2ccccc2)noc1C | -0.4% (inactive)
3 | CCOc1ccc(S(=O)(=O)NCC2CCCO2)cc1 (centres undefined) | 2.22% (inactive)
4 | O=C1CC(c2ccccc2)CC(O)=C1C=NCCN1CCOCC1 (centres undefined) | 0.58% (inactive)
5 | Cc1ccccc1OCC(=O)Nc1nc(C)c(C(=O)N(C)C)s1 | 5.58% (inactive)
6 | O=C(Nc1nnc(CCc2ccccc2)s1)C1CCCO1 (centres undefined) | 3.28% (inactive)
7 | COc1ccc(/C=C/C(=O)NC(=S)NN2CCCCC2c2cccnc2)cc1 (centres undefined) | 44% (active)
8 | CN(C)c1ccc(/C=N/NC(=O)c2ccc(Cn3cc(Br)cn3)o2)cc1 | -0.65% (inactive)
9 | Cc1nc(SCc2ccc(F)cc2)c([N+](=O)[O-])[nH]1 | 6.36% (inactive)
10 | COc1ccc(NC(=O)/C(Cl)=C(/Cl)S(=O)Cc2ccc(C)cc2)cn1 (centres undefined) | 52% (active)
11 | Cc1cc(C)n(CC(O)CN(c2ccccc2)S(=O)(=O)c2ccc3ccccc3c2)n1 (centres undefined) | -0.03% (inactive)
12 | Cc1ccc2c(c1)C(c1ccccc1)N(C(=O)c1ccc(S(=O)(=O)N3CCOCC3)cc1)CC(=O)N2 (centres undefined) | 0.56% (inactive)
13 | N#Cc1c(N)nc2c3c(sc(=N)c2c1N)NC(=O)CC3c1ccccc1Cl (centres undefined) | 1.65% (inactive)
14 | COC(=O)c1cc(C(=O)CSc2nc(C)cc(C)n2)ccc1O | 4.06% (inactive)
15 | CCC[C@@H]1C[C@@]1(CCC)[C@@H](NC(=O)c1ccccc1)c1ccc(C(=O)OC)cc1 | 6.17% (inactive)
16 | O=C(Nc1cccc(S(=O)(=O)N2CCCCC2)c1)c1ccc2c(c1)OCO2 | 3.64% (inactive)
17 | N#CCOc1ccc(C2=NO[C@@H]3[C@@H]4C[C@@H]([C@H]5C(=O)N(c6ccc7c(c6)OCO7)C(=O)[C@@H]45)[C@H]23)cc1 | 3.09% (inactive)
18 | O=C(CCCCCNC(=O)c1ccccc1)N/N=C/c1ccccc1 | -0.13% (inactive)
19 | NC(=O)COc1ccc2c3c(c(=O)oc2c1)CCCCC3 | 0.83% (inactive)
20 | Cc1nnc(NC(=O)/C=C/c2ccco2)s1 | 10.7% (inactive)

Row | Structure (SMILES) | inhibition
21 | c1cncc(-c2nnc3n2C2(CCCCC2)Cc2ccccc2-3)c1 | 1.77% (inactive)
22 | CCCOC(=O)c1ccc(N2C(=O)c3ccccc3C2=O)cc1 | -1.24% (inactive)
23 | Brc1ccc(-c2csc(N/N=C/c3ccc4c(c3)OCO4)n2)cc1 | -1.38% (inactive)
24 | Cc1ccccc1NC(=O)c1ccc(COc2ccc3c(C)cc(=O)oc3c2)cc1 | 1.18% (inactive)
25 | Cc1ccc(CCC(=O)Nc2ncc(Cc3cc(Cl)ccc3Cl)s2)o1 | 24.4% (active)
26 | COc1ccc(-c2csc3ncnc(Oc4ccc5c(C)cc(=O)oc5c4)c23)cc1 | 6.66% (inactive)
27 | Cn1c(=O)c2c(nc(SCC(=O)Nc3ccccc3N3CCCCC3)n2C)n(C)c1=O | 3.41% (inactive)
28 | COc1ccc2[nH]c3c(=O)n(Cc4ccco4)cnc3c2c1 | 3.41% (inactive)
29 | O=C(CSc1nc2ccccc2o1)N1c2ccccc2Sc2ccc(Cl)cc21 | 6.15% (inactive)
30 | CC12CN(Cc3ccccc3)CC(C)(CN(Cc3ccccc3)C1)C2=NO | 28.4% (active)
31 | CC(C)N1C(=O)N(c2ccccc2)C(C)(O)CC1(C)C (centres undefined) | -1.03% (inactive)
32 | Nc1nonc1-c1nc2ccccc2n1CCC(=O)O | 3.2% (inactive)
33 | CC(=O)NC(C)c1nc2ccccc2n1Cc1ccccc1F (centres undefined) | 2.02% (inactive)
34 | CCCn1c(C(O)c2cc(OC)ccc2OC)nc2ccccc21 (centres undefined) | 4.69% (inactive)
35 | Cc1cc(NC(=O)COC(=O)COc2ccc(Cl)cc2C)c([N+](=O)[O-])cc1C | 5.09% (inactive)
36 | O=C(NCCOc1ccccc1)c1ccccc1 | 0.21% (inactive)
37 | Nc1nnc(SCC(=O)Nc2ccc3nc(SCC(=O)Nc4ccccc4)sc3c2)s1 | 4.56% (inactive)
38 | Nc1nc(SCc2ccc([N+](=O)[O-])cc2)c2ncn(C3OC(CO)C(O)C3O)c2n1 (centres undefined) | 1.64% (inactive)
39 | Cc1ccc(S(=O)(=O)c2ccc(Cl)cc2)cc1S(=O)(=O)NC(C(=O)O)C(C)C (centres undefined) | -0.6% (inactive)
40 | Cc1ccc(-n2nc3c(c2NC(=O)CCC2CCCCC2)CS(=O)C3)cc1 (centres undefined) | 6.05% (inactive)

Row | Structure (SMILES) | inhibition
41 | FC(F)Oc1ccccc1NC(=S)Nc1cccc(Cl)c1Cl | 0.76% (inactive)
42 | COc1ccc(-c2oc3ncn(Cc4ccco4)c(=N)c3c2-c2ccc(OC)cc2)cc1 | 18.1% (active)
43 | Cc1cc2c(c(=O)n1C)C(C(C)C)C(C#N)=C(N)O2 (centres undefined) | -0.27% (inactive)
44 | CC(C)CNC(=S)NC(=O)c1ccc(Cl)cc1 | 6.88% (inactive)
45 | O=C(NCCN1CCOCC1)c1cc(Sc2cccc(Cl)c2)nc2ccccc12 | 3.17% (inactive)
46 | COc1ccc(-c2nc3ccccc3n2CCC(C)C)cc1OC | 19.5% (active)
47 | CCOC(=O)/C(C#N)=C/c1ccc(N2CCN(Cc3ccccc3)CC2)cc1 | 5.28% (inactive)
48 | CCOc1ccc(C(O)Cn2c(=N)n(CCN3CCCCC3)c3ccccc32)cc1 (centres undefined) | 18.8% (active)
49 | CCS(=O)(=O)n1nc(-c2ccccc2)nc1SCc1ccccc1 | 11.5% (inactive)
50 | COc1ccc(NS(=O)(=O)c2ccc(NC(=S)NC(=O)/C=C/c3ccc(C)cc3)cc2)nn1 | 3.45% (inactive)
51 | N#Cc1c(NC(=O)CCCN2C(=O)c3ccccc3C2=O)oc(-c2ccccc2)c1-c1ccccc1 | 20.4% (active)
52 | CCCCNC(=O)C1(c2ccc(OC)cc2)CCOCC1 | 3.6% (inactive)
53 | COc1cc2c3c(c1)/C(=C1/SC(=S)NC1=O)C(=O)N3C(C)(C)C=C2C | -1.35% (inactive)
54 | S=C(NCC1COc2ccccc2O1)Nc1ccc(Br)cc1 (centres undefined) | 6.55% (inactive)
55 | Cc1ccc(N/N=C2\COC(C)(C)CC2=O)cc1 | 1.13% (inactive)
56 | O=C(NC1CC1)c1cccc(Br)c1 | 1.02% (inactive)
57 | Cc1ccsc1C(=O)N/N=C/c1ccc([N+](=O)[O-])cc1 | 1.67% (inactive)
58 | Cc1cccc(C)c1NC(=O)C(c1ccccc1)N1CC(=O)Nc2ccccc21 (centres undefined) | 1.93% (inactive)
59 | Cc1ccc(C(=O)C[n+]2cc(-c3ccccc3)n3c2CCCCC3)cc1 | 13.7% (inactive) and 24.1% (active)
